Source: PubChem BioAssay (The Scripps Research Institute Molecular Screening Center)
TbREL1 inh = TbREL1 inhibition, primary screen; P86926; TbREL1 RNA ligation, FRET fluorescence; inhibition, % at 9.66 µM; 0.49% of 89,000 active; AID 1117264;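 active = inhibition above the mean inhibition across all screened compounds plus 3 SD, cut at about 11% in these data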;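 also: 0% = plate median of test wells and 100% = NSC42067 control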
Target sequence (P86926 whole entry, looked up): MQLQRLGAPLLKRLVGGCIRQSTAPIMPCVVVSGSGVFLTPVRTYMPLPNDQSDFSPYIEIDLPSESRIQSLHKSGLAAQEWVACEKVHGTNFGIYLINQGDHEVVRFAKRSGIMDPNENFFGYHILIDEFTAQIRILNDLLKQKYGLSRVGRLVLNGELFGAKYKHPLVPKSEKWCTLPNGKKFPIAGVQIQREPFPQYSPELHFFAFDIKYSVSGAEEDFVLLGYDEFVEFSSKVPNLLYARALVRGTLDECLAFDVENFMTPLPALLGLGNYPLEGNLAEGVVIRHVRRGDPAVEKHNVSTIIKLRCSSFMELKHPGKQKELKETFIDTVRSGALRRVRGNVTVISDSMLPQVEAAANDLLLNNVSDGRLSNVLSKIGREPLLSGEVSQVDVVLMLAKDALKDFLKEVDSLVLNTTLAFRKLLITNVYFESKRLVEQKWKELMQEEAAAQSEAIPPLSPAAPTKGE
TbREL1 conf = TbREL1 inhibition, confirmation. TbREL1 RNA ligation, FRET fluorescence. shares compounds with TbREL1 inh. 37% of 390 active. AID 1117282. inhibition, % at 9.66 µM;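 active = mean inhibition across replicates above a set limit taken from the earlier primary screen, cut at about 11% in these data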;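 also: 0% = REL1 with substrate and DMSO and 100% = REL1 plus control inhibitor NSC42067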
* hit, by the source's call. The full list was thinned out, with hits kept by preference.

SMILES	TbREL1 inh	others
O=C(NCCN1CCC(Cc2ccccc2)CC1)C1CCCN(S(=O)(=O)c2ccccc2[N+](=O)[O-])C1 (stereo unspecified)	2.6
Cc1ccc(-c2cc(C(=O)NN=Cc3sccc3C)[nH]n2)cc1C	10.2
CCCCCCn1c(-c2ccc(Cl)cc2Cl)csc1=Nc1ccccc1	0.0
S=C(NCc1ccc(Cl)c(Cl)c1)NCc1ccco1	-1.4
C/C(=N\Nc1ccc(Cl)c(C(=O)O)c1)c1cccc([N+](=O)[O-])c1	2.1
O=C(CCCCCN1C(=O)C2C3C=CC(C3)C2C1=O)Nc1cc(F)cc(F)c1 (stereo unspecified)	-2.1
COCCNc1nc(NCc2cccs2)nc2ccsc12	0.7
O=C(Nc1nccs1)c1ccccn1	15.3*	TbREL1 conf=4.8
O=C(NCCc1ccccc1)OCc1cn(Cc2ccccc2Cl)nn1	0.1
CCCOc1ccc(F)cc1-c1cc(C(=O)Nc2ccc(OC)c(OC)c2)[nH]n1	16.2*
O=C(CCNC(=O)c1ccc(Cl)cc1)Nc1ncccc1O	19.3*	TbREL1 conf=1.5
O=C(NCCN1CCC(Cc2ccccc2)CC1)C1CCCN(S(=O)(=O)c2ccc(Br)s2)C1 (stereo unspecified)	6.9
COC(=O)c1cc(NC(=O)C(C)c2ccc(CC(C)C)cc2)ccc1O (stereo unspecified)	0.8
Cc1ccc(OCc2nnc(SCC(=O)Nc3ccccc3-c3ccccc3)n2Cc2ccco2)cc1	-0.7
COc1cccc(C(=O)NCCS(=O)(=O)NC(C)CCc2ccccc2)c1 (stereo unspecified)	13.9*	TbREL1 conf=11.1*
CC(=O)Nc1sc2c(c1-c1nc3ccccc3s1)CCCNC2	6.6
CCn1c(COc2cc(C)ccc2C(C)C)nnc1SCC(=O)Nc1nccs1	12.2*	TbREL1 conf=6.6
CCOC(=O)Cn1c(=NC(=O)c2cccs2)sc2cc(C(=O)OC)ccc21	10.2
Cc1nc(SCC(=O)N(C)c2ccccc2)[nH]c(=O)c1C	-2.4
C=CCn1c(COc2ccc(Cl)cc2)nnc1SCC(=O)c1ccc(-c2ccccc2)cc1	0.7
COC(=O)[C@]12C[C@H](CC(=O)NCC3CCCCC3)C(=O)N(Cc3ccc4c(c3)OCO4)C1=C[C@H](C(C)C)O[C@@H]2C1CC1	1.7
COc1ccc2cc3cc(C(=O)Nc4ccc(F)cc4)sc3nc2c1	8.6
CC1CN(CC(O)COC(c2ccccc2)c2ccccc2)CC(C)O1 (stereo unspecified)	4.8
C/C(=N\Nc1cc(N2CCOCC2)nc(C)n1)c1cccc([N+](=O)[O-])c1	11.6*	TbREL1 conf=2.3
CCN1C(=NCc2cccc(Cl)c2)N[C@@H](c2cccc(F)c2)C(C(=O)OC)=C1C	7.2
SMILES	TbREL1 inh	others
Cc1ccc(C(=O)NC2CCCCN(Cc3ccccc3C)C2=O)cc1 (stereo unspecified)	-3.7
CC(NCc1ccco1)C(=O)N1CCN(Cc2ccccc2F)CC1 (stereo unspecified)	-0.5
CCn1c2ccccc2c2cc(NC(=O)COC(=O)c3cc(Cl)c(N)cc3OC)ccc21	12.1*	TbREL1 conf=8.3
N#Cc1cccc(OCCCN2CCC(C(O)(c3ccccc3)c3ccccc3)CC2)c1	15.1*	TbREL1 conf=7.3
CCOC(=O)[C@]12CCCC=C1N(CCCOC)C(=O)[C@@H]2CC(=O)NCCCCc1ccccc1	-4.0
Fc1ccccc1Cn1ccc2ccc(-c3ccc4ccn(Cc5ccccc5F)c4c3)cc21	-1.1
CCCC[C@H]1C2CC(OC(=O)Nc3ccc(C)cc3)C(C2)[C@H]2CCCCN21 (stereo partly specified)	-0.7
CC(C)Nc1nc(NCCOc2ccccc2)c2sccc2n1	13.5*	TbREL1 conf=7.1
CN1CCCN(C(=O)C2CCN(c3ncnc4c3sc3cccc(F)c34)CC2)CC1	1.4
COC(=O)C1=C(C)N(Cc2ccccc2C(F)(F)F)C(=NCc2ccc(C(F)(F)F)cc2)NC1c1cccc(F)c1 (stereo unspecified)	14.1*	TbREL1 conf=22.2*
COc1cccc(OCCNCc2ccccc2)c1	0.8
COc1cccc(C(=O)NCCS(=O)(=O)NCc2ccc(Cl)cc2)c1	-0.7
Clc1nssc1=Nc1ccc(Br)cc1	-0.7
CN(C)CCCNc1ncnc2oc(-c3ccccc3)c(-c3ccccc3)c12	11.7*	TbREL1 conf=5.7
CCOc1ccc(-n2c(SCC(=O)Nc3cc4oc5ccccc5c4cc3OC)nnc2-c2cccc(Cl)c2)cc1	1.3
CC[C@H]1/C(=C/c2ccccc2)N2C(=O)C[C@H](c3ccccc3)N=C2N1C	-5.5
O=C(NC1CCCC1)C1CCN(S(=O)(=O)c2ccc3[nH]c(=O)oc3c2)CC1	10.9
S=C(NCc1ccco1)NCc1ccco1	17.4*	TbREL1 conf=2.4
COc1ccc2c3c([nH]c2c1)C1=NCC[C@]12c1ccccc1N=CN2CC3	-0.1
O=C(COC(=O)c1ccccn1)NC12CC3CC(CC(C3)C1)C2	-0.2
COc1ccc(OC)c(-c2nnc(SCC(=O)N3CCOCC3)o2)c1	0.0
CCS(=O)(=O)n1nc(-c2ccc(Cl)cc2)nc1N	-0.1
CCOc1ccc(NC(=O)c2cc(-c3ccc(Cl)cc3)nc3ccccc23)cc1	5.9
C=CCn1c(CCNC(=O)c2ccccc2F)nnc1SCC(=O)Nc1nc(C)cs1	-1.1
O=S(=O)(c1ccc(Cl)cc1)N1CCN(Cc2ccc(O)c3ncccc23)CC1	0.1
SMILES	TbREL1 inh	others
O=C(Nc1cccc(F)c1)OCCN1CCCC12CCC(c1ccccc1)CC2 (stereo unspecified)	0.9
CN(C)CCCN(C(=O)c1ccc(S(=O)(=O)N2CCCCCC2)cc1)c1nc2c(F)cccc2s1	7.9
Cc1ccc2nc(-c3ccc(NC(=O)CSc4nnc(-c5ccccc5)n4Cc4ccco4)cc3)sc2c1	-2.5
O=C(NCc1ccccc1Cl)C1CCCN(c2ncccn2)C1 (stereo unspecified)	-1.5
O=C(O)c1ccc2c(c1)C1C=CCC1C(c1ccncc1)N2 (stereo unspecified)	2.4
Cc1ccc(N(C)S(=O)(=O)c2c[nH]c3ccc([N+](=O)[O-])cc23)cc1	13.8*	TbREL1 conf=8.7
C[C@@H]1CCN(C2CC2)S(=O)(=O)c2c(cccc2N2CCC[C@H]2CO)O1	-5.8
COc1ccccc1C1c2c(ncn(-c3ccccc3)c2=N)Oc2ccc3ccccc3c21 (stereo unspecified)	6.0
COC(=O)CN1CCN(C(=O)c2csc3ccccc23)CC1	1.2
Cc1ccc(C(=O)C2CCN(CC(=O)N3CC(C)CC(C)C3)CC2)cc1 (stereo unspecified)	-1.5
COCCCNCCOc1ccc(C)cc1[N+](=O)[O-]	4.2
COc1cc(CNC(=O)C2CC2)ccc1OCc1ccccc1	-1.2
O=C(/C=C/c1cccc([N+](=O)[O-])c1)Nc1cc(C(=O)O)cc(C(=O)O)c1	1.6
COc1ccccc1NS(=O)(=O)c1cccc(C(=O)NCc2ccccn2)c1	1.7
COc1ccc(-c2cc(C(=O)N3CCCC3)no2)cc1	3.7
CCC[C@H]1[C@@H](OC(=O)N2CCCC2)CC[C@@]23CCCN2C(=O)CCC[C@@H]13	6.3
